Records with an inconclusive call do not appear. Calls of active or inactive are those of the source. The calls were made as follows, unless noted: active = hit-call score of the fitted dose curve at least 0.9, where 1 is the maximum; inconclusive = response in the unintended direction; inactive = score below 0.9.
How the values were obtained:
[1] = biological target: Glucocorticoid receptor (Homo sapiens) (UniProt P04150); assay: ATG_GR_TRANS: Attagene TRANS-FACTORIAL HepG2 Assay for human Glucocorticoid Receptor (GR) (AID 2282978); conditions: HepG2 Attagene TRANS GR reporter, mRNA transcription;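 also: activators score as hits since higher reporter transcript over DMSO is fitted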
How it was run: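 HepG2 cells transiently transfected with multiplexed reporter units in which chimeric NR-GAL4 proteins drive GAL4-UAS reporters; 24 h compound exposure. Reporter mRNA measured by RT-PCR, 6-FAM labelling, HpaI digestion and capillary electrophoresis; gain-of-signal fitted versus DMSO.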

[2] = biological target: Oxysterols receptor LXR-alpha (Homo sapiens) (UniProt Q13133); assay: ATG_LXRa_TRANS: Attagene TRANS-FACTORIAL HepG2 Assay for human Liver X Receptor alpha (LXRa) (AID 2282980); conditions: HepG2 Attagene TRANS reporter, LXRa transactivation
How it was run: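 Chemical-induced reporter mRNA measured by RT-PCR with fluorescent labelling and capillary electrophoresis after 24 h dosing of transiently transfected HepG2 cells expressing exogenous NR-Gal4 chimeras; increases scored against DMSO baseline.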

[3] = biological target: Oxysterols receptor LXR-beta (Homo sapiens) (UniProt P55055); assay: ATG_LXRb_TRANS: Attagene TRANS-FACTORIAL HepG2 Assay for human Liver X Receptor beta (LXRb) (AID 2282981); conditions: HepG2 Attagene TRANS GAL4-LXRb reporter, mRNA
How it was run: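 Gain-of-signal mRNA reporter endpoint, DMSO as negative control. Transiently transfected HepG2 cells carrying the NR-Gal4 chimera and GAL4-UAS reporter units were treated 24 h; transcripts quantified by RT-PCR and capillary electrophoresis fluorescence.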

[4] = biological target: Hepatocyte nuclear factor 4-alpha (Homo sapiens) (UniProt P41235); assay: ATG_HNF4a_TRANS: Attagene TRANS-FACTORIAL HepG2 Assay for human Hepatocyte Nuclear Factor 4 alpha (HNF4a) (AID 2282982); conditions: HepG2 HNF4a transactivation reporter, mRNA readout
How it was run: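 Gain-of-signal mRNA induction, relative to DMSO vehicle, was read after 24 h compound treatment of HepG2 cells bearing transfected GAL4-UAS reporters. Detection used RT-PCR, 6-FAM primer extension and capillary electrophoresis.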

[5] = ATG_M_32_TRANS: Attagene TRANS-FACTORIAL HepG2 Assay for M32 Transcription Factor (Internal Marker) (AID 2282984); conditions: HepG2 Attagene TRANS M32 internal marker reporter;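 also: transcript level of a background control reporter unit measured by RT-PCR and capillary electrophoresis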
How it was run: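 Capillary electrophoresis of 6-FAM-labelled reporter fragments gives the signal; data fitted for gain over DMSO negative control. Source: HepG2 cells bearing transient multiple reporter transcription units, 24 h exposure.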

[6] = biological target: Nuclear receptor subfamily 4 group A member 2 (Homo sapiens) (UniProt P43354); assay: ATG_NURR1_TRANS: Attagene TRANS-FACTORIAL HepG2 Assay for human Nuclear Receptor Related Protein 1 (NURR1) (AID 2282985); conditions: HepG2 Attagene TRANS reporter, mRNA readout
How it was run: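 HepG2 / transient MRTU transfection / 24 h compound exposure / RT-PCR + CE fluorescence of reporter mRNA / gain-of-signal vs DMSO.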

[7] = biological target: Transcriptional activator Myb (Homo sapiens) (UniProt P10242); assay: ATG_Myb_CIS: Attagene CIS-FACTORIAL HepG2 Assay for human Myeloblastosis (Myb) Proto-Oncogene Transcription Factor (AID 2282986; active = hit-call score of the fitted dose curve at least 0.9, where 1 is the maximum; inactive = score below 0.9); conditions: HepG2 Attagene CIS-FACTORIAL Myb reporter transcription; actives raise or lower the signal
How it was run: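 HepG2 cells were transiently transfected with cis-regulated multiple reporter transcription units reflecting endogenous Myb activity, then exposed to compound for 24 hours. Reporter mRNA was measured by RT-PCR with capillary electrophoresis; bidirectional fitting versus DMSO baseline.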

[8] = biological target: Nuclear respiratory factor 1 (Homo sapiens) (UniProt Q16656); assay: ATG_NRF1_CIS: Attagene CIS-FACTORIAL HepG2 Assay for human Nuclear Respiratory Factor 1 (NRF1) Orphan Gene (AID 2282987; active = hit-call score of the fitted dose curve at least 0.9, where 1 is the maximum; inactive = score below 0.9); conditions: HepG2 NRF1 cis-element reporter, Attagene multiplex; actives raise or lower the signal
How it was run: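 HepG2 cells transiently transfected with multiple reporter transcription units under cis-regulatory promoter control, so endogenous transcription-factor activity is read. After 24 h compound exposure, reporter mRNA quantified by RT-PCR, fluorescent labelling, HpaI digestion and capillary electrophoresis; bidirectional fitting versus DMSO.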

[9] = ATG_M_06_TRANS: Attagene TRANS-FACTORIAL HepG2 Assay for M06 Transcription Factor (Internal Marker) (AID 2282983); conditions: HepG2 Attagene TRANS M06 internal marker reporter
How it was run: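 Cells: HepG2, transient multi-reporter transfection. Exposure: 24 h. Detection: RT-PCR, 6-FAM labelling, HpaI digestion (2 h, 37 °C), capillary electrophoresis. Baseline: DMSO.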

Measured: AC50

Oxysterols receptor LXR-beta (Homo sapiens), sequence (P55055 whole entry, looked up, the tested form may be a part): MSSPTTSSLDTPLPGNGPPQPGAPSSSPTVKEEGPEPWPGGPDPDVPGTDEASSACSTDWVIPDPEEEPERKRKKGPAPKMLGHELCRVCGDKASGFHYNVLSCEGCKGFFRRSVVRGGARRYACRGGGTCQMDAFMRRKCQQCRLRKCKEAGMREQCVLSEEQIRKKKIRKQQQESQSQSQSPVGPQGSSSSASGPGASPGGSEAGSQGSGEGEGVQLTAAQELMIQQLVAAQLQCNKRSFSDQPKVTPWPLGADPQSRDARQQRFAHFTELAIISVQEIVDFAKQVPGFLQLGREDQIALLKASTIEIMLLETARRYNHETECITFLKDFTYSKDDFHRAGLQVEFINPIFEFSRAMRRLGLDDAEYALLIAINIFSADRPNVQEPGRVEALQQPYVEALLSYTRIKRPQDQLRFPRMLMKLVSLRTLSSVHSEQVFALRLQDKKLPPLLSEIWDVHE
Transcriptional activator Myb (Homo sapiens), sequence (P10242 whole entry, looked up): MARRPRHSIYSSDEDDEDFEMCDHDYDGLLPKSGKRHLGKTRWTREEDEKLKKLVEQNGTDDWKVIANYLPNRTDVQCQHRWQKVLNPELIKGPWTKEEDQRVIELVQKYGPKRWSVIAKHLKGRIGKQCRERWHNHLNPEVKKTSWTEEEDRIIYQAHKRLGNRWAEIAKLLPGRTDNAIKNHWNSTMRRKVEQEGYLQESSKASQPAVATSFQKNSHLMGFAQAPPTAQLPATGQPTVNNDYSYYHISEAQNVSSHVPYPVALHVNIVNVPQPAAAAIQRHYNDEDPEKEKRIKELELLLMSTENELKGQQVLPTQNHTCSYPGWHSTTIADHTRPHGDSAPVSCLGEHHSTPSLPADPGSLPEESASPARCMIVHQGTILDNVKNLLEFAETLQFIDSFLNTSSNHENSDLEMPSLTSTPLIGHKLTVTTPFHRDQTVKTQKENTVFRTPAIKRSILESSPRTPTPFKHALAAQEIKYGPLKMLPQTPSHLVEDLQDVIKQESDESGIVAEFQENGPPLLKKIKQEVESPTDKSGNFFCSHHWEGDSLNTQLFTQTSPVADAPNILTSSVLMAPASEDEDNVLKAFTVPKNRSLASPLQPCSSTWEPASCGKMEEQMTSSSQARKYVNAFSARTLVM
Glucocorticoid receptor (Homo sapiens), sequence (P04150 whole entry, looked up, the tested form may be a part): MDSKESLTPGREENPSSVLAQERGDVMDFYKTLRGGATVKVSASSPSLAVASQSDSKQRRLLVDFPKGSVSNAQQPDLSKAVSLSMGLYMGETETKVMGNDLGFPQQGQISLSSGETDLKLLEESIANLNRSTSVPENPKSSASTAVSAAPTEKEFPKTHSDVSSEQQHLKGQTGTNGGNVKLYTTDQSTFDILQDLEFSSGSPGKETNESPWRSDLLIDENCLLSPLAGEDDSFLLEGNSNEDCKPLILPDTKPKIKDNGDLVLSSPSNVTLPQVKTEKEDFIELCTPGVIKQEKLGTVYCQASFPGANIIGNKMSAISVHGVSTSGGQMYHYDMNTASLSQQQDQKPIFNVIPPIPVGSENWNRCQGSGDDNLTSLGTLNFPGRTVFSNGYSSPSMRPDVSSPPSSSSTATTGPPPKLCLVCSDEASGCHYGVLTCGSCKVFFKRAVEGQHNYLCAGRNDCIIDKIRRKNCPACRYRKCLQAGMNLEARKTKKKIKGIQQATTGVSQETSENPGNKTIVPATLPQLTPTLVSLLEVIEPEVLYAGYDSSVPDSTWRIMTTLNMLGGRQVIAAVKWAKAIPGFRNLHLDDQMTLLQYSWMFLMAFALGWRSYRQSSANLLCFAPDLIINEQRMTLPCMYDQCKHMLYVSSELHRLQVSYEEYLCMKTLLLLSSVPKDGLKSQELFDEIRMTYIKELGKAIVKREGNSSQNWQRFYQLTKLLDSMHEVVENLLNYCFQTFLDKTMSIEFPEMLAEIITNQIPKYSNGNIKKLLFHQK
Oxysterols receptor LXR-alpha (Homo sapiens), sequence (Q13133 whole entry, looked up, the tested form may be a part): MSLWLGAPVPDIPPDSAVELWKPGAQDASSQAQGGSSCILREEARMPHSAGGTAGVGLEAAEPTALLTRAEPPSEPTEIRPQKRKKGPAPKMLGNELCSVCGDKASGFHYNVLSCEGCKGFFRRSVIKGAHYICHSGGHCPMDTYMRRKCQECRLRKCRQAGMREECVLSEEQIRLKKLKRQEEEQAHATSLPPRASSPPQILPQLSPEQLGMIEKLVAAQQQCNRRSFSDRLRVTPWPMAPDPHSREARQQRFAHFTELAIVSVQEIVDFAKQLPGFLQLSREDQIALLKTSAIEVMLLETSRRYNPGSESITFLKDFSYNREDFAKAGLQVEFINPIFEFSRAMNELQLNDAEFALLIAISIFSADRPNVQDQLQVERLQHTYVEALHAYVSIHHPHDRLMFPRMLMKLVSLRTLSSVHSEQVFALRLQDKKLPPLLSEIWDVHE
Hepatocyte nuclear factor 4-alpha (Homo sapiens), sequence (P41235 whole entry, looked up, the tested form may be a part): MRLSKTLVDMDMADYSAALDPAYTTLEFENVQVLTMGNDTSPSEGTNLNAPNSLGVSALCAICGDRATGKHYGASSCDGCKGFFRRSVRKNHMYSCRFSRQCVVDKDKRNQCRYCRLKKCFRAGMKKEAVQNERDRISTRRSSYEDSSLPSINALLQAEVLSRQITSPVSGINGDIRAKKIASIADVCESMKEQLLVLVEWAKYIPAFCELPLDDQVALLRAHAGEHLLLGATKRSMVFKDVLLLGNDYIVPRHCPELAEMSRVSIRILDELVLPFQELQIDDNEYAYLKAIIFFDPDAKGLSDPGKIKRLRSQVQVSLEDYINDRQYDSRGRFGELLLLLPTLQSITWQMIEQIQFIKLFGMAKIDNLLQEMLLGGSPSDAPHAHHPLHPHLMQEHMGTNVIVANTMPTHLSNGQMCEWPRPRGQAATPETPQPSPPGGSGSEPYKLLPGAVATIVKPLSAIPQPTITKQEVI
Nuclear receptor subfamily 4 group A member 2 (Homo sapiens), sequence (P43354 whole entry, looked up): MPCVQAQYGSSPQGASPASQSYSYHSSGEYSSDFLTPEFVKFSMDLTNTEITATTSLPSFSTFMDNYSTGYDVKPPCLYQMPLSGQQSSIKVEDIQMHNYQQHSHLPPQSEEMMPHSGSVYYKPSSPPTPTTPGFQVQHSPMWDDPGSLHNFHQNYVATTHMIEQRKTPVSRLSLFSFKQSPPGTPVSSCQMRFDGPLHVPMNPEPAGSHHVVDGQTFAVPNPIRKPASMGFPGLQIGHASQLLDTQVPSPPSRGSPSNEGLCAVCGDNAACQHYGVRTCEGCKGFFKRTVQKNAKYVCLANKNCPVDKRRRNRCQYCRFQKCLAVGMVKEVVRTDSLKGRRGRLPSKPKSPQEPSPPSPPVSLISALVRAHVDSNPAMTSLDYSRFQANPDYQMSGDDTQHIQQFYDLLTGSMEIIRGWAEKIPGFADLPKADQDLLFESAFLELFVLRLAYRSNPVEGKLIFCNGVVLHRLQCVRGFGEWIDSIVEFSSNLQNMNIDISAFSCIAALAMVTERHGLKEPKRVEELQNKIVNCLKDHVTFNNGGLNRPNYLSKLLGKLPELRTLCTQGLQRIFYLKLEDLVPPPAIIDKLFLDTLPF
Nuclear respiratory factor 1 (Homo sapiens), sequence (Q16656 whole entry, looked up): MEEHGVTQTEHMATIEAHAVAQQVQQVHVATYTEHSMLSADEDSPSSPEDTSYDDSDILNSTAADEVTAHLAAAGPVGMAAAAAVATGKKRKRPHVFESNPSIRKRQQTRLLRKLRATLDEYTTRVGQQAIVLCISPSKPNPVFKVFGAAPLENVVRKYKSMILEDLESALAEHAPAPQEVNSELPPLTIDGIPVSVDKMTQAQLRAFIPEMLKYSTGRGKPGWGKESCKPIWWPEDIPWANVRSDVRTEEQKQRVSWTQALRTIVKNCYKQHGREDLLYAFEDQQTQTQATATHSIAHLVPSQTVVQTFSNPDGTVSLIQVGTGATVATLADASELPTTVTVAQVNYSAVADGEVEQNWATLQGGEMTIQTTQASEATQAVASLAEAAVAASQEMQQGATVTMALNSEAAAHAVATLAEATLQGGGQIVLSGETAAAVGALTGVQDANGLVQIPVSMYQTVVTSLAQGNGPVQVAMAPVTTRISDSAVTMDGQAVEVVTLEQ

O=C1c2ccccc2C(=O)C1c1nc2ccccc2c(Br)c1O
not listed: [9]
inactive: all other assays above

CN(C)CCCN(C)C
not listed: [4] | [5] | [6]
inactive: all other assays above

CCOC(=O)Cc1cccc2ccccc12
not listed: [4] | [6] | [9]
inactive: all other assays above

C=CC=CC=CCCCCC
not listed: [3]
inactive: all other assays above

C=C(C)CCO
not listed: [4]
inactive: all other assays above

COc1cc(NC(=O)CC(C)=O)c(OC)cc1Cl
inactive: [1] | [2] | [3] | [6] | [8]

CC=CC(=O)N(CC)c1ccccc1C
not listed: [6] | [9]
inactive: all other assays above

Nc1ccc2cc3ccccc3cc2c1
not listed: [4] | [5]
inactive: all other assays above

CCCCC/C=C\CCC=O
not listed: [4] | [9]
inactive: all other assays above

CC(C)(C)c1ccc(N)cc1
not listed: [5] | [9]
inactive: all other assays above

CCCCCCCC[N+](C)(CCCCCCCC)CCCCCCCC
not listed: [3] | [6] | [9]
inactive: all other assays above

CCCOC(=O)CCCCC(=O)OCCC
not listed: [9]
inactive: all other assays above

CCCCCCCCCCCCCCCC(=O)OCC
not listed: [4] | [9]
inactive: all other assays above

CC(C)C1=CC2=CC[C@@H]3[C@](C)(CCC[C@@]3(C)C(=O)O)[C@H]2CC1
active: [2] 26.8 µM | [6] 111 µM
inactive: [1] | [4] | [9] | [8]

C=CCOCC(O)CCl (configuration not stated)
not listed: [3] | [7]
inactive: all other assays above

CC(=O)OCCC1CCCCC1
inactive: [1] | [2] | [3] | [9] | [7]

CCN(CC)c1ccc(C(=O)c2ccccc2C(=O)O)c(O)c1
not listed: [3] | [6] | [7]
inactive: all other assays above

CC1(C)O[C@@H]2C[C@H]3[C@@H]4C[C@H](F)C5=CC(=O)C=C[C@]5(C)[C@@]4(F)[C@@H](O)C[C@]3(C)[C@]2(C(=O)CO)O1
inactive: [2] | [3] | [9] | [7]
active: [1] 0.0525 µM

Cc1cccc(N(C)C(=S)Oc2ccc3ccccc3c2)c1
active: [6] 44.1 µM
inactive: [1] | [2] | [4] | [9] | [5]

CCCCCCOC(=O)C(C)CC (configuration not stated)
not listed: [3] | [6] | [9]
inactive: all other assays above

O=[N+]([O-])C1(Br)COCOC1
not listed: [4] | [5]
inactive: all other assays above

Cc1ccc([N+](=O)[O-])cc1S(=O)(=O)O
not listed: [5] | [7] | [9]
inactive: all other assays above

Nc1ccc(N=Nc2ccccc2)c(N)n1
not listed: [9]
inactive: all other assays above

COc1ccc2nc(N)sc2c1
not listed: [3]
inactive: all other assays above

CC(C)c1ccc2cc(C(C)C)ccc2c1
not listed: [2] | [5]
inactive: all other assays above

C=C(C)[C@@H]1CCC2=CCC[C@@H](C)[C@]2(C)C1
not listed: [2] | [4]
inactive: all other assays above

CCC(CO)CO
not listed: [2] | [9]
inactive: all other assays above

CCc1nccnc1C
not listed: [2]
inactive: all other assays above

CCCCCCCCCCc1ccccc1
not listed: [2] | [4]
inactive: all other assays above

CC1(C)[C@H]2CC[C@]1(C)C(=O)C2
not listed: [3] | [4] | [6]
inactive: all other assays above

— PubChem BioAssay (EPA / NIEHS)
